Substitutions are numbered along the chain they refer to; changes in the protein carry UniProt numbers. Over roughly 16,000 sequences, “ka relative to ugcaugu” has its median near 0.096; the highest 2% begin near 0.35. What follows is part of a selection rich in the highest values, with near analogues and random picks from the rest.
T1: RBFOX1 RRM RbFoxmut (Fox-RRM*) (Homo sapiens, UniProt Q9NWB1 109-208, R118D;E147R;N151S;E152T)
T1 sequence: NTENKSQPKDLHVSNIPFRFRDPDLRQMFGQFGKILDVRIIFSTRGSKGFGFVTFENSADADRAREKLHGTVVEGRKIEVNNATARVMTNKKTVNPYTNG

B1: ACGUAGU (DNA:RNA)
RNA: GGGAGACCGGAAUUCAGAUUGUCCACGUAGUUUAAAUCCCGUCGUAGCCACCA
DNA 1: CAATCTGAATTCCGGTCTCCC
DNA 2: TGGTGGCTACGACGGGATT
B2: CAACGCA (DNA:RNA)
RNA: GGGAGACCGGAAUUCAGAUUGUCCCAACGCAUUAAAUCCCGUCGUAGCCACCA
DNA 1: CAATCTGAATTCCGGTCTCCC
DNA 2: TGGTGGCTACGACGGGATT
B3: UGUAUAC (DNA:RNA)
RNA: GGGAGACCGGAAUUCAGAUUGUCCUGUAUACUUAAAUCCCGUCGUAGCCACCA
DNA 1: CAATCTGAATTCCGGTCTCCC
DNA 2: TGGTGGCTACGACGGGATT
B4: UUCCAAG (DNA:RNA)
RNA: B3 RNA with G26U, U27C, A28C, U29A, C31G
DNA 1: CAATCTGAATTCCGGTCTCCC
DNA 2: TGGTGGCTACGACGGGATT
B5: AUCGUGG (DNA:RNA)
RNA: B1 RNA with C26U, G27C, U28G, A29U, U31G
DNA 1: CAATCTGAATTCCGGTCTCCC
DNA 2: TGGTGGCTACGACGGGATT
B6: CGUUUCG (DNA:RNA)
RNA: B3 RNA with U25C, A28U, A30C, C31G
DNA 1: CAATCTGAATTCCGGTCTCCC
DNA 2: TGGTGGCTACGACGGGATT
B7: CAAAACG (DNA:RNA)
RNA: B2 RNA with C28A, G29A, A31G
DNA 1: CAATCTGAATTCCGGTCTCCC
DNA 2: TGGTGGCTACGACGGGATT
B8: GAGAGGA (DNA:RNA)
RNA: B2 RNA with C25G, A27G, C28A, C30G
DNA 1: CAATCTGAATTCCGGTCTCCC
DNA 2: TGGTGGCTACGACGGGATT
B9: GUAUGAG (DNA:RNA)
RNA: B2 RNA with C25G, A26U, C28U, C30A, A31G
DNA 1: CAATCTGAATTCCGGTCTCCC
DNA 2: TGGTGGCTACGACGGGATT
B10: GAUUGAG (DNA:RNA)
RNA: B2 RNA with C25G, A27U, C28U, C30A, A31G
DNA 1: CAATCTGAATTCCGGTCTCCC
DNA 2: TGGTGGCTACGACGGGATT
B11: GAAUGAG (DNA:RNA)
RNA: B2 RNA with C25G, C28U, C30A, A31G
DNA 1: CAATCTGAATTCCGGTCTCCC
DNA 2: TGGTGGCTACGACGGGATT
B12: GGAUGAG (DNA:RNA)
RNA: B2 RNA with C25G, A26G, C28U, C30A, A31G
DNA 1: CAATCTGAATTCCGGTCTCCC
DNA 2: TGGTGGCTACGACGGGATT
B13: CGAUGAG (DNA:RNA)
RNA: B2 RNA with A26G, C28U, C30A, A31G
DNA 1: CAATCTGAATTCCGGTCTCCC
DNA 2: TGGTGGCTACGACGGGATT
B14: CUAUGAG (DNA:RNA)
RNA: B2 RNA with A26U, C28U, C30A, A31G
DNA 1: CAATCTGAATTCCGGTCTCCC
DNA 2: TGGTGGCTACGACGGGATT
B15: AUUACUA (DNA:RNA)
RNA: B3 RNA with U25A, G26U, U29C, A30U, C31A
DNA 1: CAATCTGAATTCCGGTCTCCC
DNA 2: TGGTGGCTACGACGGGATT
B16: GGCAUCG (DNA:RNA)
RNA: B3 RNA with U25G, U27C, A30C, C31G
DNA 1: CAATCTGAATTCCGGTCTCCC
DNA 2: TGGTGGCTACGACGGGATT
B17: GGCAUUG (DNA:RNA)
RNA: B3 RNA with U25G, U27C, A30U, C31G
DNA 1: CAATCTGAATTCCGGTCTCCC
DNA 2: TGGTGGCTACGACGGGATT
B18: GGCAUCC (DNA:RNA)
RNA: B3 RNA with U25G, U27C, A30C
DNA 1: CAATCTGAATTCCGGTCTCCC
DNA 2: TGGTGGCTACGACGGGATT
B19: GUCGGCA (DNA:RNA)
RNA: B2 RNA with C25G, A26U, A27C, C28G
DNA 1: CAATCTGAATTCCGGTCTCCC
DNA 2: TGGTGGCTACGACGGGATT
B20: GGCAUUC (DNA:RNA)
RNA: B3 RNA with U25G, U27C, A30U
DNA 1: CAATCTGAATTCCGGTCTCCC
DNA 2: TGGTGGCTACGACGGGATT
B21: GGCACCG (DNA:RNA)
RNA: B3 RNA with U25G, U27C, U29C, A30C, C31G
DNA 1: CAATCTGAATTCCGGTCTCCC
DNA 2: TGGTGGCTACGACGGGATT
B22: CGAUGAA (DNA:RNA)
RNA: B2 RNA with A26G, C28U, C30A
DNA 1: CAATCTGAATTCCGGTCTCCC
DNA 2: TGGTGGCTACGACGGGATT
B23: AAAAUAC (DNA:RNA)
RNA: B3 RNA with U25A, G26A, U27A
DNA 1: CAATCTGAATTCCGGTCTCCC
DNA 2: TGGTGGCTACGACGGGATT
B24: CCACGAC (DNA:RNA)
RNA: B2 RNA with A26C, C30A, A31C
DNA 1: CAATCTGAATTCCGGTCTCCC
DNA 2: TGGTGGCTACGACGGGATT
B25: AUUAACG (DNA:RNA)
RNA: B1 RNA with C26U, G27U, U28A, G30C, U31G
DNA 1: CAATCTGAATTCCGGTCTCCC
DNA 2: TGGTGGCTACGACGGGATT
B26: AUGAAUG (DNA:RNA)
RNA: B1 RNA with C26U, U28A, G30U, U31G
DNA 1: CAATCTGAATTCCGGTCTCCC
DNA 2: TGGTGGCTACGACGGGATT
B27: AUGAAUC (DNA:RNA)
RNA: B1 RNA with C26U, U28A, G30U, U31C
DNA 1: CAATCTGAATTCCGGTCTCCC
DNA 2: TGGTGGCTACGACGGGATT
B28: AUGAUUC (DNA:RNA)
RNA: B3 RNA with U25A, G26U, U27G, A30U
DNA 1: CAATCTGAATTCCGGTCTCCC
DNA 2: TGGTGGCTACGACGGGATT
B29: AUGAUUG (DNA:RNA)
RNA: B1 RNA with C26U, U28A, A29U, G30U, U31G
DNA 1: CAATCTGAATTCCGGTCTCCC
DNA 2: TGGTGGCTACGACGGGATT
B30: AUCCAUG (DNA:RNA)
RNA: B1 RNA with C26U, G27C, U28C, G30U, U31G
DNA 1: CAATCTGAATTCCGGTCTCCC
DNA 2: TGGTGGCTACGACGGGATT
B31: ACCAUGA (DNA:RNA)
RNA: B1 RNA with G27C, U28A, A29U, U31A
DNA 1: CAATCTGAATTCCGGTCTCCC
DNA 2: TGGTGGCTACGACGGGATT

The binders below were run against T1, RBFOX1 RRM RbFoxmut (Fox-RRM*) (assay: EMSA; HiTS-Eq, 1 nM pool, 10 min; buffer printed only for the single-RNA assays: 10 mM Tris pH 7.5, 150 mM NaCl, 3.4 mM EDTA, 0.001% NP-40, 30 C). Conditions: tags: His6 N-terminal (pET28a); label: 5' 32P.
How it was run: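 Purified RbFox RRM (wild type or mutant) was equilibrated for 10 min in 50 µL with 1 nM of a 5′-radiolabelled pool of RNA with 7 randomized nucleotides, its flanks annealed to DNA oligonucleotides, across increasing protein concentrations. Free RNA was separated by 8% native PAGE, excised, reverse-transcribed, PCR-barcoded and sequenced on an Illumina HiSeq 2500. Relative association constants came from read-count changes of each variant against the control reaction, normalised to the cognate motif.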

| Binder | binding signal |
| --- | --- |
| B1 | 0.15 KA relative to UGCAUGU |
| B2 | 0.161 KA relative to UGCAUGU |
| B3 | 0.114 KA relative to UGCAUGU |
| B4 | 0.0952 KA relative to UGCAUGU |
| B5 | 0.124 KA relative to UGCAUGU |
| B6 | 0.17 KA relative to UGCAUGU |
| B7 | 0.0837 KA relative to UGCAUGU |
| B8 | 0.0596 KA relative to UGCAUGU |
| B9 | 0.513 KA relative to UGCAUGU |
| B10 | 0.183 KA relative to UGCAUGU |
| B11 | 0.983 KA relative to UGCAUGU |
| B12 | 0.225 KA relative to UGCAUGU |
| B13 | 0.133 KA relative to UGCAUGU |
| B14 | 0.107 KA relative to UGCAUGU |
| B15 | 0.129 KA relative to UGCAUGU |
| B16 | 0.467 KA relative to UGCAUGU |

| Binder | binding signal |
| --- | --- |
| B17 | 0.394 KA relative to UGCAUGU |
| B18 | 0.229 KA relative to UGCAUGU |
| B19 | 0.13 KA relative to UGCAUGU |
| B20 | 0.119 KA relative to UGCAUGU |
| B21 | 0.132 KA relative to UGCAUGU |
| B22 | 0.123 KA relative to UGCAUGU |
| B23 | 0.076 KA relative to UGCAUGU |
| B24 | 0.0943 KA relative to UGCAUGU |
| B25 | 0.134 KA relative to UGCAUGU |
| B26 | 1.02 KA relative to UGCAUGU |
| B27 | 0.334 KA relative to UGCAUGU |
| B28 | 0.139 KA relative to UGCAUGU |
| B29 | 0.428 KA relative to UGCAUGU |
| B30 | 0.1 KA relative to UGCAUGU |
| B31 | 0.076 KA relative to UGCAUGU |
